From PubChem BioAssay (NCATS) come the findings set out here.

Structures are written as SMILES. Results filed as inconclusive are left out. Calls of active or inactive are those of the source. The call rests on the fitted dose curve; in most records, active means well fitted curve in the direction sought with a large enough effect; inconclusive means small, poorly fitted or top-dose-only effect, or another doubt; inactive means no such curve, though single readings can be large; an effect the other way counts as inactive or inconclusive. Numbered stars: 1 amine (or outer) side, 2 acyl side, 3 side chain; on linkers, the order of the positions; unused ones are H or OH. Square brackets hold non-standard residues; d marks the D form. Peptide text beside a SMILES is read from it. ξ: configuration not given here. X4 = O=C(C1CC2(c3ccc(O)cc3)c3ccccc3NC2N1[*:1])[*:2]; ξW = NC(Cc1c[nH]c2ccccc12)C(=O)O; ξY = NC(Cc1ccc(O)cc1)C(=O)O

The nature of test [1]: SW1088 Cancer Cell Toxicity qHTS against the NCATS CANVASS Library (AID 1347350). Further: nearly all actives have a fitted effect of over 75% in size. Further: potency means the concentration at half of the fitted maximal effect. A digest of the protocol: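 In this cytotoxicity screen, 1000 cells per well rested 4 hours, then received compound (11 concentrations) for a 72-hour incubation; an ATP-dependent luminescent signal (CellTiter-Glo) was the endpoint.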
For orientation: In qHTS, concentration-response curves come from the screen itself.

Test [2] is described as follows: HEK-293 Cancer Cell Toxicity qHTS against the NCATS CANVASS Library (AID 1347355). Further: nearly all actives have a fitted effect of over 65% in size. Further: potency means the concentration at half of the fitted maximal effect. On outcome: series mostly up to about 46 µM. In outline:
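Cells were seeded at 1000 per well and allowed to settle 4 hours at 37 degrees C before pin transfer of compounds as an 11-point series. Viability was read by CellTiter-Glo luminescence after 72 hours' exposure.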

Test [3] is described as follows: Secretion counterscreen for inhibitors of the SERCaMP assay screened against the NCATS CANVASS Library (AID 1347390).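 Further: light from luciferase secreted into medium read as a measure of general secretion.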 Further: potency means the concentration at half of the fitted maximal effect. In outline: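 Counterscreen for secretory-pathway interference: after 4 h attachment, SH-SY5Y-GLuc cells were exposed 20 hours to compounds (final 0.001 - 77 uM), then coelenterazine added and GLuc luminescence recorded; Brefeldin A served as control.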

The nature of test [4]: HPAF-II Cancer Cell Toxicity qHTS against the NCATS CANVASS Library (AID 1347346). Further: nearly all actives have a fitted effect of over 55% in size. Further: potency means the concentration at half of the fitted maximal effect. In outline:
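HPAF-II cells were seeded at 1000 cells/well, allowed to settle for 4 h at 37 degrees C, then exposed to compounds in an 11-point series for 72 h. Viability was read by CellTiter-Glo luminescence.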

Test [5] in a line: DH5-alpha competent E. coli microbial cell viability qHTS against the NCATS CANVASS Library (AID 1347377). Conditions: outcome: dose series up to 46.1 µM unless noted. In outline:
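DH5-alpha E. coli suspension (0.9 OD culture diluted to 0.2 OD) exposed to compounds in an 11-point series, overnight at 37C, 5% CO2. Viability read as ATP by BacTiter-Glo luminescence after 20 min at room temperature.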

Test [6] is described as follows: qHTS for Activators of p53 Stress Response Pathway screened against the NCATS CANVASS Library (AID 1347388). In outline:
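Beta-lactamase reporter driven by p53 response elements in HCT-116 cells, read as the 460 nm/530 nm emission ratio after CCF4 loading, following 16 h of exposure to an 11-point series. Cell viability was measured in the same wells by CellTiter-Glo luminescence.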

Test [7] in a line: qHTS for inhibitors of ER calcium dysfunction: SERCaMP assay screened against the NCATS CANVASS Library (AID 1347393). Further: nearly all actives have a fitted effect of over 40% in size. Further: potency means the concentration at half of the fitted maximal effect. In outline: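 Thapsigargin-induced ER calcium depletion drives GLuc-SERCaMP secretion from SH-SY5Y cells; compounds given 16 h beforehand were scored by lowered coelenterazine luminescence after 4 h challenge.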
Test [8] in a line: qHTS assay for small molecule disruptors of mitochondrial membrane potential screened against the NCATS CANVASS Library (AID 1347389). Further: nearly all actives have a fitted effect of over 60% in size. Further: potency means the concentration at half of the fitted maximal effect. In outline:
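HepG2 cells (2,000/well) were plated overnight at 37C, exposed to compound for 1 hr at 37C/5% CO2, then loaded with Mito-MPS dye for 30 min. Depolarization was read as a drop in red (590 nm) to green (535 nm) fluorescence ratio.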

Test [9] in a line: qHTS for Antimalaria activity screened against the NCATS CANVASS Library (AID 1347380). Further: nearly all actives have a fitted effect of over 40% in size. Further: potency means the concentration at half of the fitted maximal effect. In outline:
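P. falciparum Dd2-infected RBCs (2.5% hematocrit final, 0.3% parasitemia) in Albumax II RPMI were exposed to compounds in an 11-point qHTS series for 72 h at 37C under 5% O2/5% CO2, then lysed with SYBR Green.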

In the case of `CC(=O)O[C@H]1CC[C@@]2(C)C(CC[C@]3(C)C2CC=C2C4CC(C)(C)CC[C@]4(C)CC[C@]23C)C1(C)C` (stereo partly drawn), the Potency entry in test [1], in test [2] and in test [3] was “inactive” each time.
As to `CC(C)=CCC[C@@H](C)[C@@H]1CC[C@@]2(C)C[C@H]3C(C)=CC(=O)[C@@H]3/C(C=O)=C\C[C@H]12`, the Potency in test [4] was 5.95 µM (active); in test [1] it was 2.66 µM (active); in test [2], 9.35 µM (active). In [5], the result was inactive.
On to `CC[C@H](C)[C@H](NC(=O)C(Cc1ccc(O)cc1)NC(=O)C(Cc1c[nH]c2ccccc12)NC(=O)[C@H](C)N)C(=O)N1C(C(=O)NC(Cc2ccc(O)cc2)C(=O)O)CC2(c3ccc(O)cc3)c3ccccc3NC12` (stereo partly drawn) (H-A[ξW][ξY]I[X4][ξY]-OH), for which the Potency entry in [1], in test [2] and in test [6] was “inactive” each time. Further, in test [5], the call was inactive.
On to `O=Cc1ccc2n1C[C@@]1(C[C@H](O)[C@@H](CO)O1)OC2`, for which the Potency entry in test [4], in test [1], in test [3] and in test [7] was “inactive” in each case.
For `OCc1ccc2ocnc2c1`, the Potency entry in [1], in [8], in [3] and in [7] was “inactive” in each case. In addition, the compound was classed as inactive in [5].
Take `O=C1C[C@@H](c2ccc(O)c(-c3c(O)cc(O)c4c3O[C@H](c3ccc(O)cc3)CC4=O)c2)Oc2cc(O)cc(O)c21`: the Potency entry in test [4], in test [1], in test [6], in [8] and in test [7] was “inactive” in each case. Moreover, the result in [5] was inactive.
Regarding `O=C(O)[C@@]12COC3(O)C1CCN1CC[C@H]3[C@@H]1c1c2[nH]c2ccccc12`, the Potency entry in test [1], in test [2], in test [9], in test [6] and in [8] was “inactive” throughout. Besides, in test [5], the compound was classed as inactive.
Turning to `CCCCCCCCCCCCCCC[C@H](O)C[C@@H](O)C[C@@H](O)C[C@@H](O)C[C@@H](O)C[C@H]1CC=CC(=O)O1`, the Potency in test [4] was 4.21 µM (active); in test [2], 5.26 µM (active); in [9], 3.75 µM (active); in test [3], 8.6 µM (active). Further, the compound was classed as inactive in test [5]. Also, the Potency entry in test [7] was “inactive”.
On to `CC1(C)CC[C@]2(C(=O)O)CC[C@]3(C)C(=CC[C@@H]4[C@@]5(C)C[C@@H](O)[C@H](O)C(C)(C)[C@@H]5CC[C@]43C)[C@@H]2C1`, for which the Potency entry in [4], in test [8] and in [3] was “inactive” throughout. Also, in [5], the outcome was inactive.
With `COc1ccc([C@@H]2c3cc(OC)c(OC)cc3C(=O)C(C)C2C)cc1OC` (stereo partly drawn), the Potency entry in test [4], in test [1] and in test [2] was “inactive” throughout. In addition, the compound was called inactive in test [5]. Further, the Potency in [7] is 38.4 µM (active).
`C=C(C)C(=O)O[C@H]1C[C@H](C)[C@@H](OC(C)=O)CC[C@@]2(C)O[C@@H]2[C@H]2OC(=O)C(COC(C)=O)=C12`: the values for the Potency in test [4] and in test [1] were 11.9 µM (active) and 8.41 µM (active), respectively. In addition, the Potency result in [8] is “inactive”.
As for `O=c1cc(-c2ccc(O)c(O[C@@H]3O[C@H](CO)[C@@H](O)[C@H](O)[C@H]3O)c2)oc2cc(O[C@@H]3O[C@H](CO)[C@@H](O)[C@H](O)[C@H]3O)cc(O)c12`, the Potency entry in test [4], in test [8] and in [7] was “inactive” throughout.
Regarding `C=C(NC(=O)c1csc(-c2nc3c(cc2O)-c2nc(cs2)C(=O)NC(C(C)O)C(=O)N/C(=C(\C)O)c2nc(cs2)C(=O)NC2c4nc(cs4)C(=O)NC(COC(=O)c4c5c6c(cccc6n4O)COC(=O)[C@@H](OC4C[C@](C)(O)[C@H](N(C)C)[C@H](C)O4)C2OC5)c2nc-3cs2)n1)C(N)=O` (stereo partly drawn), the Potency result in test [4] is “inactive”. Besides, the compound was called inactive in test [5].
Consider `C=CC(C)(C)C(=O)[C@@H](C)[C@@H]1CC[C@](C)(C=C)O1`, for which the Potency entry in [4], in test [1], in [9], in [8] and in [7] was “inactive” each time.
As to `CCC[C@@H](C)/C=C(\C)[C@H](O)[C@H](C)/C=C/CC[C@@H](O)[C@H](C)[C@H](O)[C@H](C)[C@H](O)[C@H](C)[C@H]1O[C@H]([C@H](C)C(=O)O)CC[C@@H]1C`, the Potency is 4.73 µM (active) in test [4] and 14.8 µM (active) in test [2]. The Potency entry in test [7] was “inactive”.
As for `O=Cc1ccc2n1C[C@@]1(OC2)O[C@H](CO)[C@@H](O)[C@@H]1O`, the Potency entry in test [1], in test [2], in test [6], in [3] and in [7] was “inactive” in each case.
On to `C=CC(=C)CC[C@]1(C)[C@H]2C[C@H](OC(=O)C(C)CC)C=C3[C@H](OC(C)=O)O[C@H](OC(C)=O)[C@@]32[C@H](OC)C[C@@H]1C` (stereo partly drawn), for which the Potency in test [1] was 0.769 µM (active); in [2], 4.29 µM (active); in test [8], 15.2 µM (active); in [3], 3.96 µM (active). For the same compound, in test [7], the Potency entry is “inactive”.
Regarding `CC(=O)O[C@@H]1C=C2C(=O)OC[C@]2(O)[C@@]2(C)CCCC(C)(C)[C@H]12`, the Potency in test [4] is 13.3 µM (active); in [2], 8.33 µM (active); in test [8], 18.6 µM (active); in test [3], 15.3 µM (active). For the same compound, the Potency result in [7] was “inactive”.
Consider `C[C@@]12C[C@@H](C[C@H]3C(=O)O[C@@H](c4ccoc4)[C@H](OC(=O)c4ccccc4)[C@@H]31)OC2=O`, for which the Potency result in test [4], in test [6], in test [3] and in [7] was “inactive” each time. The compound was called inactive in test [5].
Consider `C=C(C)[C@@H]1CC[C@]2(C)CC[C@]3(C)[C@H](CC[C@@H]4[C@@]5(C)CC[C@H](O)C(C)(C)[C@@H]5CC[C@]43C)[C@@H]12`, for which the Potency result in test [4], in test [1], in [2], in test [3] and in test [7] was “inactive” in each case. In addition, in test [5], the compound was called inactive.
For the compound `CC1C(=O)C23CCC1C[C@@]21O[C@H]2C(C)(C)C=CC(=O)[C@@]23COC1=O` (stereo partly drawn), the Potency entry in test [4], in test [2], in [6] and in test [7] was “inactive” each time. The compound was called inactive in test [5].
As for `C[C@@H]1C(=O)[C@]23CC[C@H]1C[C@]21O[C@H]2C(C)(C)C=CC(=O)[C@]23COC1=O`, the Potency result in test [1], in [2] and in test [6] was “inactive” in each case. For the same compound, the outcome in test [5] was inactive.
